These results are taken from PubChem BioAssay (EPA / NIEHS).

Read-out in assay [1]: Interleukin-1 alpha (IL1a), IL1A (gene 3552)
Description: BSK_KF3CT_IL1a: BioMAP Diversity Plus: KF3CT Assay for Interleukin-1 alpha (IL1a) Biomarker Activity (AID 2283070). The following applies: primary human keratinocytes with fibroblasts; actives raise or lower the signal. In short, it runs like this:
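Readout is IL-1a level by ELISA, compared bidirectionally with DMSO as baseline. Cells: human keratinocytes co-cultured with foreskin fibroblasts, harvested 24 h post-dose.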

Read-out in assay [2]: TIMP metallopeptidase inhibitor 2 (TIMP2), TIMP2 (gene 7077)
Description: BSK_KF3CT_TIMP2: BioMAP Diversity Plus: KF3CT Assay for TIMP metallopeptidase inhibitor 2 (TIMP2) Biomarker Activity (AID 2283071). To be noted: primary human keratinocytes with fibroblasts; actives raise or lower the signal. In short, it runs like this: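 ELISA readout of TIMP-2 in keratinocyte plus foreskin fibroblast co-cultures (human skin primary cells), 24 h post-dose. Gain or loss of signal fitted relative to DMSO.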

Read-out in assay [3]: Transforming growth factor beta 1 (TGFb1), TGFB1 (gene 7040)
As to the kind of experiment: BSK_KF3CT_TGFb1: BioMAP Diversity Plus: KF3CT Assay for Transforming growth factor beta 1 (TGFb1) Biomarker Activity (AID 2283072). The following applies: primary human keratinocytes with fibroblasts; actives raise or lower the signal. In short, it runs like this:
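Read-out: ELISA for TGF-b1 in keratinocyte/foreskin fibroblast human skin co-culture, 24 h after dosing; bidirectional curve fit vs DMSO baseline; gain or loss of signal scored.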

Read-out in assay [4]: C-C motif chemokine 2 (Homo sapiens) (UniProt P13500)
As to the kind of experiment: BSK_KF3CT_MCP1: BioMAP Diversity Plus: KF3CT Assay for Monocyte Chemoattractant Protein 1 (MCP1/CCL2) Biomarker Activity (AID 2283073). The following applies: primary human keratinocytes with fibroblasts; actives raise or lower the signal. In outline: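 KF3CT skin co-culture (keratinocytes/foreskin fibroblasts), 24 h post-dose; MCP-1 by ELISA; gain/loss of signal fit bidirectionally vs DMSO baseline.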

Read-out in assay [5]: Matrix Metallopeptidase 9 (MMP9), MMP9 (gene 4318)
As to the kind of experiment: BSK_KF3CT_MMP9: BioMAP Diversity Plus: KF3CT Assay for Matrix Metallopeptidase 9 (MMP9) Biomarker Activity (AID 2283074). The following applies: primary human keratinocytes with fibroblasts; actives raise or lower the signal. In outline:
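Values come from bidirectional fitting relative to DMSO of MMP-9 levels, which were measured by ELISA. Measurements were taken 24 h after chemical dosing of a keratinocyte and foreskin fibroblast co-culture.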

Read-out in assay [6]: urokinase plasminogen activator (uPA), PLAU (gene 5328)
As to the kind of experiment: BSK_KF3CT_uPA: BioMAP Diversity Plus: KF3CT Assay for urokinase plasminogen activator (uPA) Biomarker Activity (AID 2283075). To be noted: primary human keratinocytes with fibroblasts; actives raise or lower the signal. In outline:
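Values derive from bidirectional fitting against DMSO controls. Keratinocyte/foreskin fibroblast co-cultures received chemical; 24 h later uPA was detected by ELISA, with SRB total-protein staining in parallel wells for overt cytotoxicity.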

Read-out in assay [7]: CD40, CD40 (gene 958)
Description: BSK_LPS_CD40: BioMAP Diversity Plus: LPS Assay for CD40 Biomarker Activity (AID 2283076). The following applies: primary human HUVEC with PBMC; actives raise or lower the signal. In short, it runs like this: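 ELISA readout of CD40 in HUVEC/PBMC co-culture (BSK_LPS system), 24 h post-dosing; bidirectional curve fit, DMSO baseline; parallel SRB total-protein staining for cytotoxicity.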

Read-out in assay [8]: E-selectin (Homo sapiens) (UniProt P16581)
As to the kind of experiment: BSK_LPS_Eselectin: BioMAP Diversity Plus: LPS Assay for Eselectin Biomarker Activity (AID 2283077). The following applies: primary human HUVEC with PBMC; actives raise or lower the signal. In short, it runs like this:
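ELISA readout of E-selectin, 24 h post-dose, HUVEC + PBMC co-culture (LPS system). Gain or loss of signal vs DMSO baseline, bidirectional fit.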

Read-out in assay [9]: Interleukin-8 (IL8), CXCL8 (gene 3576)
Description: BSK_LPS_IL8: BioMAP Diversity Plus: LPS Assay for Interleukin-8 (IL8) Biomarker Activity (AID 2283078). The following applies: primary human HUVEC with PBMC; actives raise or lower the signal. In outline: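 HUVEC + PBMC co-culture, LPS-activated; test chemicals dosed, IL-8 read by ELISA at 24 h. Bidirectional curve fit vs DMSO baseline (gain or loss of signal).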

Assay [10] in a line: BSK_LPS_SRB: Viability Assessment in the BioMAP Diversity Plus: LPS Assay (AID 2283079).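 Further: total protein by sulforhodamine B absorbance as a cytotoxicity measure; measured one day after compound addition; fitted in both directions against DMSO so loss or gain of signal counts.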 The following applies: primary human HUVEC with PBMC. In outline: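 HUVEC + PBMC co-culture, LPS-stimulated; compound 24 h. 10% TCA fix, 0.1% SRB stain, A560. Bidirectional fit vs DMSO.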
Read-out in assay [11]: Interleukin-1 alpha (IL1a), IL1A (gene 3552)
As to the kind of experiment: BSK_LPS_IL1a: BioMAP Diversity Plus: LPS Assay for Interleukin-1 alpha (IL1a) Biomarker Activity (AID 2283080). The following applies: primary human HUVEC with PBMC; actives raise or lower the signal. In short, it runs like this:
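HUVEC/PBMC co-culture, LPS system; 24 h after dosing; IL-1a by ELISA; gain or loss of signal fitted bidirectionally vs DMSO baseline.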

Read-out in assay [12]: Monocyte Chemoattractant Protein-1 (MCP1), CCL2 (gene 6347)
Description: BSK_LPS_MCP1: BioMAP Diversity Plus: LPS Assay for Monocyte Chemoattractant Protein-1 (MCP1) Biomarker Activity (AID 2283081). To be noted: primary human HUVEC with PBMC; actives raise or lower the signal. In short, it runs like this:
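ELISA read-out of MCP-1 after 24 h chemical dosing of a human umbilical vein endothelial cell/peripheral blood mononuclear cell co-culture stimulated with LPS. Gain or loss of signal fitted relative to DMSO controls.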

The nature of assay [13]: BSK_LPS_PGE2: BioMAP Diversity Plus: LPS Assay for Prostaglandin E2 (PGE2) Biomarker Activity (AID 2283082). The following applies: primary human HUVEC with PBMC; actives raise or lower the signal. In outline: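 ELISA read-out of PGE2 from human umbilical vein endothelial cells co-cultured with peripheral blood mononuclear cells under LPS, 24 h post-dose. Gain or loss of signal scored relative to DMSO baseline.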

Read-out in assay [14]: Macrophage colony-stimulating factor (MCSF), CSF1 (gene 1435)
As to the kind of experiment: BSK_LPS_MCSF: BioMAP Diversity Plus: LPS Assay for Macrophage colony-stimulating factor (MCSF) Biomarker Activity (AID 2283083). To be noted: primary human HUVEC with PBMC; actives raise or lower the signal. In outline:
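HUVEC + PBMC co-culture (human primary), 24 h post-dose; M-CSF by ELISA; gain/loss of signal fitted bidirectionally vs DMSO baseline.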

Read-out in assay [15]: Tissue Factor, F3 (gene 2152)
Description: BSK_LPS_TissueFactor: BioMAP Diversity Plus: LPS Assay for Tissue Factor Biomarker Activity (AID 2283084). To be noted: primary human HUVEC with PBMC; actives raise or lower the signal. In outline:
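HUVEC/PBMC co-culture, LPS-activated; CD142 ELISA read 24 h post-dose; bidirectional curve fit vs DMSO negative control.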

Read-out in assay [16]: Tumor necrosis factor (Homo sapiens) (UniProt P01375)
As to the kind of experiment: BSK_LPS_TNFa: BioMAP Diversity Plus: LPS Assay for Tumour Necrosis Factor alpha (TNFa) Biomarker Activity (AID 2283085). To be noted: primary human HUVEC with PBMC; actives raise or lower the signal. In outline:
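HUVEC/PBMC co-culture, LPS-stimulated; 24 h post-dose; TNFa by ELISA; gain or loss of signal fitted bidirectionally vs DMSO baseline.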

Read-out in assay [17]: Vascular cell adhesion molecule 1 (VCAM1), VCAM1 (gene 7412)
As to the kind of experiment: BSK_LPS_VCAM1: BioMAP Diversity Plus: LPS Assay for Vascular cell adhesion molecule 1 (VCAM1) Biomarker Activity (AID 2283086). The following applies: primary human HUVEC with PBMC; actives raise or lower the signal. In short, it runs like this: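 ELISA read-out of VCAM-1 at 24 h post-dosing in an LPS-driven HUVEC/PBMC primary human co-culture; gain or loss of signal fitted bidirectionally against DMSO baseline. Cytotoxicity tracked in parallel cultures by SRB total-protein staining.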

Read-out in assay [18]: CD38, CD38 (gene 952)
Description: BSK_SAg_CD38: BioMAP Diversity Plus: SAg Assay for CD38 Biomarker Activity (AID 2283087). To be noted: primary human HUVEC with PBMC; actives raise or lower the signal. In short, it runs like this: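 Measures CD38 on a human endothelial/PBMC co-culture driven by SEB and TSST-1, 24 h after compound exposure, using ELISA with fluorescence detection; DMSO defines baseline for bidirectional curve fitting.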

Read-out in assay [19]: CD40, CD40 (gene 958)
Description: BSK_SAg_CD40: BioMAP Diversity Plus: SAg Assay for CD40 Biomarker Activity (AID 2283088). The following applies: primary human HUVEC with PBMC; actives raise or lower the signal. In short, it runs like this: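 HUVEC/PBMC co-culture, 24 h post-dose; CD40 by ELISA, fluorescence intensity; bidirectional fit vs DMSO negative control.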

Read-out in assay [20]: CD69, CD69 (gene 969)
As to the kind of experiment: BSK_SAg_CD69: BioMAP Diversity Plus: SAg Assay for CD69 Biomarker Activity (AID 2283089). To be noted: primary human HUVEC with PBMC; actives raise or lower the signal. In short, it runs like this: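 HUVEC co-cultured with PBMC were dosed with chemical, and CD69 was measured by ELISA with fluorescence read-out 24 h later. Bidirectional curve fitting used DMSO as negative control and activity baseline.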

Activity calls are given as the source filed them. How the source made its calls: active means hit-call score of the fitted dose curve at least 0.9, where 1 is the maximum; inactive means score below 0.9.

Chain of E-selectin (Homo sapiens) (P16581 whole entry, looked up): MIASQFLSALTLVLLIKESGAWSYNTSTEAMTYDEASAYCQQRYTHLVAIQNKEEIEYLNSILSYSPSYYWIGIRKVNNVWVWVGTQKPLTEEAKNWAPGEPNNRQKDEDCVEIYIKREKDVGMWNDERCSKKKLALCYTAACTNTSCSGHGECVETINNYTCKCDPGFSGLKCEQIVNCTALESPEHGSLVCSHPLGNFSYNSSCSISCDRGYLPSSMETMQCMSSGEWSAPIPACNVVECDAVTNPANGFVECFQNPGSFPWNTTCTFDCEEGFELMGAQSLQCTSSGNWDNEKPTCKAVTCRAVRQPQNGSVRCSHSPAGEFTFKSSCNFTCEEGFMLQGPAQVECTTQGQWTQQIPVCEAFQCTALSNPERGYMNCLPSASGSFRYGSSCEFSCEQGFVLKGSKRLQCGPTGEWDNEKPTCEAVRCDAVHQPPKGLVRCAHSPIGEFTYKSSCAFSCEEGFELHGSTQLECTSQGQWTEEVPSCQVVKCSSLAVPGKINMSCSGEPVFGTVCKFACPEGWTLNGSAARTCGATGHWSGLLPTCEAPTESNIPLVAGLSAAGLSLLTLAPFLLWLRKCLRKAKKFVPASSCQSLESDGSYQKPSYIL
Chain of Tumor necrosis factor (Homo sapiens) (P01375 whole entry, looked up): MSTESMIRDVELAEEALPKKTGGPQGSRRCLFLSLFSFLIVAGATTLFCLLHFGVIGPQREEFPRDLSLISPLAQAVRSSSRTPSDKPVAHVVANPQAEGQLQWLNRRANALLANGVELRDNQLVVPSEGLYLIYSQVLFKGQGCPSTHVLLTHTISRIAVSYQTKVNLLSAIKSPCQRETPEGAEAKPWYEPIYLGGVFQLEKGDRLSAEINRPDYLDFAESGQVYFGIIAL

In general, AC50 refers to the concentration at which the activity in the assay is half-maximal. In the case of `CCOP(=S)(OCC)SCCSCC`, the outcome in assay [1], in [2], in assay [3], in assay [4], in assay [5] and in assay [7] was inactive. Also, the result in assay [8], in assay [9], in assay [10], in assay [11], in assay [12] and in assay [13] was inactive. The outcome in [14], in [15], in assay [16], in [17], in [18] and in [19] was inactive. The outcome in assay [20] was inactive. Besides, the half-maximal activity concentration (AC50) in [6] is 29.4 µM (active).
In the case of `CCCCOC(=O)[C@@H](C)Oc1ccc(Oc2ccc(C#N)cc2F)cc1`, the outcome in assay [1], in assay [2], in assay [3], in assay [4], in [5] and in [6] was inactive. Besides, the result in assay [7], in [8], in assay [9], in assay [10], in assay [11] and in [12] was inactive. Further, the result in assay [13], in assay [14], in assay [15], in [16], in [17] and in [18] was inactive. In addition, the outcome in [19] and in assay [20] was inactive.
As for `CN(C)C(=O)Nc1cccc(C(F)(F)F)c1`, the outcome in [1], in assay [2], in assay [3], in assay [4], in assay [5] and in assay [6] was inactive. The result in assay [7], in assay [8], in assay [9], in assay [10], in [11] and in assay [12] was inactive. Moreover, the outcome in [13], in assay [14], in assay [15], in assay [16], in assay [17] and in [18] was inactive. Further, the result in assay [20] was inactive.
